Rows were chosen to be rich in hits. Some 4.9% of all compounds tested hit in one or more screens of this group.
HSF1 inhib: HSF1 inhibition; activity change, negative = inhibition, % at 7.5 µM (by protocol); NIH3T3-HGL HSE-luciferase, MG132-induced, luminescence 8 h; stronger effect = lower value; 0.77% of 300,000 active;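 active = more than half of replicate wells show activity change below -50%, luminescence cut by over half; inconclusive = some wells, but at most half, below -50%; inactive = no replicate well below -50%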;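 note: luciferase reports HSF-1 transcriptional activity via heat shock element; 0% = median of DMSO wells and -100% = zero luminescence signal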
MPTP inh: permeability transition pore inhibition; isolated mouse mitochondria, Ca2+ swelling absorbance, 30 min; inhibition, % at 10 µM; 1.4% of 360,000 active; AID 602449;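 active = inhibition of 50% or more, scaled per plate between neutral and stimulator controls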;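 note: 0% = DMSO wells given calcium and 100% = 1 mM EGTA wells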
HSP90 refold inh: HSP90 refolding inhibition in rabbit reticulocyte lysate; luciferase refolding luminescence, 3 h; inhibition, % at 5.6 µM; 0.91% of 290,000 active; AID 1789;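 active = inhibition above the screen-wide mean plus 3 SD, computed separately per campaign, cut at about 16% in these data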;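 note: 0% = DMSO wells and 100% = 60 µM geldanamycin wells; inhibitors lower the luminescence because luciferase stays unfolded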
dFosB act-1: mouse delta FosB homodimer activation; P13346; purified delta FosB, TAMRA-CDK5 oligo fluorescence polarization; percent of positive-control signal above neutral wells; activation, % at 25 µM; 0.99% of 340,000 active; AID 493131;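 active = mean activation above about 17%, with every replicate also reaching it, limit read from the data, passing the limit was not always enough; inconclusive = only one of the two conditions met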
Target sequence (P13346 whole entry, looked up): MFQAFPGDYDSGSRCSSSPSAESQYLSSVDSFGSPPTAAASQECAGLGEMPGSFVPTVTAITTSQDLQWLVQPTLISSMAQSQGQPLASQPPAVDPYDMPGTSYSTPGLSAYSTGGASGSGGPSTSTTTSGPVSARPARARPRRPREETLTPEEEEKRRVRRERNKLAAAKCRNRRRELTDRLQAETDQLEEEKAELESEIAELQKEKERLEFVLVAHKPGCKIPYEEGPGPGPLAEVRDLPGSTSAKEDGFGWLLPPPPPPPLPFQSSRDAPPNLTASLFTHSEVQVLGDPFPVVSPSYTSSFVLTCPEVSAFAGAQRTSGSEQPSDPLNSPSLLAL
HSF1 activator: increases HSF-1 driven luciferase reporter signal; NIH3T3-HGL HSF-1 luciferase reporter, MG132, 8 h; 100% = twice DMSO control signal; activation, % at 9 µM; 1.7% of 300,000 active;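 active = mean replicate activation of at least 50% with a set share of replicates each reaching 50%; inconclusive = only one of those two conditions met; inactive = mean below 50% and too few replicates reaching it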;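 note: 0% = median of the neutral control wells and 100% = twice that signal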
Platelet DG rel: platelet dense granule release activity | human platelet-rich plasma, SFLLRN dense granule ATP release, luminescence | inhibition, %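 (compounds screened at 7.5 µM in platelet-rich plasma)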 | 0.22% of 300,000 active;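 active = mean replicate score, as percent of positive control, at or above 50; inconclusive = mean below 50 but at least one replicate at or above 50; inactive = mean and every replicate below 50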
dFosB act-2: delta FosB (mouse) homodimer activation | purified delta FosB, TAMRA-CDK5 oligo fluorescence polarization; normalised: neutral wells 0, positive control 100 | 2,400 tested, under 10 active | shares compounds with dFosB act-1 | AID 588690 | activation, % at 24.9 µM;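 active = highest replicate activation at or above 34% and every replicate reaching that threshold; inconclusive = meets only one of the two criteria; inactive = meets neither criterion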;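 note: higher polarization means more probe DNA bound by delta FosB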
* = called active by the depositor; u = inconclusive; x = no result given.

SMILES	HSF1 inhib	MPTP inh	HSP90 refold inh	dFosB act-1	HSF1 activator	Platelet DG rel	dFosB act-2
Cc1[nH]nc(SCC(=O)N(C)c2ccccc2)c1[N+](=O)[O-]	0.4	2.1	-1.6	-0.1	10.2	-2.0	x
CN=c1scc(-c2ccc([N+](=O)[O-])cc2)n1/N=C/c1ccco1	20.2	9.3	-8.9	0.3	34.3	-4.8	x
CC(C)Oc1ccccc1C1NC(=O)CCC1[N+](=O)[O-] (configuration not stated)	-3.0	0.1	-0.5	-1.2	17.9	-1.8	x
N#Cc1c(NC(=S)NC(=O)c2ccccc2)sc2c1CCN(CCc1ccccc1)C2	-6.6	x	1.2	x	12.1	-1.4	x
Cc1cccc(COc2ccc(/C=N/NC(=O)c3nnn(-c4nonc4N)c3COc3ccc(F)cc3)cc2)c1	6.4	2.5	16.1*	27.5*	5.7	-1.6	-1.9
CCOc1ccc(NC(=O)C2C3CC/C=C\CCC32)cc1 (configuration not stated)	10.2	2.6	1.8	-6.0	x	6.9	x
NC(=O)c1ccccc1N/C=C/C(=O)c1ccco1	7.1	0.0	-0.8	2.7	19.8	6.8	x
CCCc1cc(=O)[nH]c(SCC(=O)Nc2cccc3ccccc23)n1	-6.3	-0.5	4.2	21.7*	10.7	-3.0	1.9
O=C(Cn1nc(C(=O)O)c2ccccc2c1=O)Nc1cccc(S(=O)(=O)N2CCCC2)c1	x	-0.3	x	-9.2	x	x	x
Cc1c(Cl)cccc1NC(=O)NCc1cccnc1	2.9	-1.3	1.2	-3.1	-5.3	4.1	x
CCNC(=S)NNC(=O)c1cc(-c2cccc(OC)c2)nc2ccccc12	4.1	1.5	-0.8	-7.7	-7.1	39.2	x
CN(CC(=O)Nc1ccccc1C(F)(F)F)C(=O)CCc1nc2sc3c(c2c(=O)[nH]1)CCCC3	-0.8	0.4	-3.4	22.5*	7.2	-1.7	1.6
COc1ccc(NS(=O)(=O)c2ccc(O)c(NC(=O)c3ccc(S(=O)(=O)N4CCCC4)cc3)c2)cc1	-1.7	12.9	0.2	20.3*	0.8	-3.2	-0.2
NC1=NC[C@H](Cc2ccc(O)cc2)N1CCCCC1CCCCC1	-4.8	2.6	x	3.1	-3.3	-8.8	x
COc1cccc(OCCSc2nnc3sc4ccccc4n23)c1	0.0	2.8	-0.9	-10.1	28.4	1.7	x
COCC(=O)Nc1ccc(C(=O)Nc2ccccc2Cl)cc1	4.3	x	-3.8	x	18.5	5.0	x
Cc1c(Cl)cccc1NC(=O)Cn1nnc(C(=O)NCc2cccs2)c1N	-2.3	0.2	1.5	39.3*	-7.3	0.0	-3.4
Cc1cccc(N2CCN(C(=O)c3cc(S(=O)(=O)N4CCCC4)cn3C)CC2)c1C	-9.9	-0.4	-2.1	-8.3	-4.4	36.2	x
Cc1ccc(CNC(=O)c2nnn(CC(=O)Nc3cc(C)cc(C)c3)c2N)cc1	-2.2	0.7	-1.9	87.7*	-0.3	11.4	-6.7
Cc1cc(NC(=O)CS(=O)c2cn(Cc3cccc(Cl)c3)c3ccccc23)no1 (configuration not stated)	x	3.5	x	x	x	x	x
O=C(O)c1ccc(COc2ccccc2/C=C2/NC(=O)N(c3cccc(Cl)c3)C2=O)cc1	-0.2	-2.2	-6.5	28.4*	-3.4	-2.8	3.9
O=C(Nc1ccc(Oc2ncnc3cc(Cl)ccc23)nc1)c1ccc(F)cc1	-10.4	x	-3.4	x	-6.9	9.1	x
Cc1cc(C)cc(NC(=O)Cn2nnc(C(=O)NCc3ccco3)c2N)c1	6.9	0.7	-0.6	31.5*	8.8	8.3	6.9
CCCc1cc(=O)[nH]c(SCC(=O)Nc2ccc(OCc3ccccc3)cc2)n1	x	0.7	x	28.0*	x	x	0.0
Oc1cccc2ccc(/C=C/c3ccccc3Br)nc12	15.6	-1.4	-1.1	1.6	31.4	-0.8	x
SMILES	HSF1 inhib	MPTP inh	HSP90 refold inh	dFosB act-1	HSF1 activator	Platelet DG rel	dFosB act-2
C=CCn1c(=S)[nH]c2cc(-c3ccccc3)sc2c1=O	-16.2	-1.0	-4.8	40.3*	-20.1	2.5	1.9
Cc1ccc(S(=O)(=O)N/N=C\c2ccc(Cl)c([N+](=O)[O-])c2)cc1	6.9	4.9	-0.3	-1.9	8.1	-5.8	x
Cc1nonc1NC(=O)c1oc2ccc(F)cc2c1C	6.8	1.0	-6.7	28.9*	20.4	-3.6	1.8
Cc1ccc(Sc2cc(Cl)nc(N)n2)cc1	-0.2	-0.7	-1.4	58.3*	4.9	-1.6	3.0
O=C(N/N=C/c1ccncc1)c1cccc(NC(=O)c2ccc(Cl)cc2)c1	5.7	1.7	-4.5	41.1*	10.5	-0.7	5.0
O=c1[nH]c(/C=C/c2ccc(OC(F)F)cc2)nc2c1cnn2-c1ccccc1	12.0	2.1	1.2	65.3*	11.7	-8.5	1.0
CCOC(=O)Cn1nc(-c2ccc(Cl)cc2)cc1N	3.9	1.2	6.8	2.8	0.0	1.1	x
CCOC(=O)c1sc(NNC(=O)c2ccc(C)cc2)nc1C	8.6	3.7	-1.2	-3.5	9.6	-4.5	x
O=C(Nc1ccc(NC(=O)c2ccccc2)c2ccccc12)c1ccccc1	x	0.9	x	x	x	x	x
O=C(O)c1nn(CC(=O)N2CCN(S(=O)(=O)c3ccc(Cl)cc3)CC2)c(=O)c2ccccc12	-2.9	1.9	-0.9	30.1*	-18.0	-1.4	4.1
CC(C)NC(=S)Nc1ccc(Oc2ccccc2)cc1	14.3	2.7	-1.0	-6.7	21.1	-0.7	x
Cc1c(Cl)c([N+](=O)[O-])nn1Cc1ccc(C(=O)N/N=C\c2cccc(Br)c2)o1	1.3	-0.9	-3.3	6.5	4.3	9.1	x
CCCOc1ccc(C(=O)NC(=S)N2CCN(c3cc4c(cc3F)c(=O)c(C(=O)O)cn4CC)CC2)cc1	-7.1	2.0	-1.0	-1.9	-6.7	-4.0	x
Cc1ccc(CNC(=O)CC(C)S(=O)(=O)c2cc3c(cc2C)NC(=O)CO3)cc1 (configuration not stated)	0.6	-1.3	-3.1	23.5*	3.9	-2.0	2.7
Cc1cccc(NC(=O)Cn2nnc(C(=O)NCc3cccs3)c2N)c1C	-3.4	0.0	1.8	42.3*	1.7	6.7	4.5
COc1ccccc1CNC(=O)COC(=O)c1cc2ccccc2o1	x	-0.9	x	30.8*	x	x	2.9
CSc1cccc(NC(=O)c2nnn(CC(=O)Nc3cc(C)cc(C)c3)c2N)c1	-2.3	-0.6	-3.1	64.2*	3.2	-3.1	0.1
Cc1cc(OCC(=O)Nc2cc(-c3nn4c(C)nnc4s3)ccc2C)ccc1Cl	x	-1.2	0.3	37.7*	x	x	5.1
O=C(NNC(=O)c1ccc(Cl)s1)c1csc(N2CCOCC2)n1	-4.9	-0.6	x	21.3*	7.5	-1.3	-2.3
O=C(Cn1ncc(Cl)c(Cl)c1=O)c1ccc2c(c1)OCCO2	x	0.1	x	-6.8	x	x	x

Screening data as filed in PubChem.
